# Compound activity as filed in PubChem BioAssay.
# HT1080 IDH1KD tx = qHTS for induction of synthetic lethality in tumor cells producing 2HG: qHTS for the HT-1080-IDH1KD cell line; HT-1080 IDH1 knockdown viability, ATP luminescence, 48 h; Potency, µM (highest dose often 46.1 µM), for inactives: top-dose activity, negative = toxicity, hits mostly cytotoxic; 360,000 tested, 2% active; AID 686971, 2013;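 further: potency means the concentration at half of the fitted maximal effect; 0% = DMSO wells and -100% = cell-free medium wells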
#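 After a 2 h attachment period, IDH1KD HT-1080 cells took pin-transferred compound for 48 h at 37 °C; ATP-based luminescence after 10 min room-temperature reagent incubation reported viability.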
# IL1B secr inh = qHTS for Inhibitors of Inflammasome Signaling: IL-1-beta AlphaLISA Primary Screen; 360,000 tested, 4.7% active; activity change, % at 57.5 µM; THP-1 LPS/ATP IL-1B secretion, AlphaLISA, 16 h; stronger effect = lower value; in the data active means activity change below about -50%; inconclusive means mostly about -30% to -49%
#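 Secreted IL-1B measured by AlphaLISA bead assay after 16 h compound exposure of THP-1 cells; compounds (final up to 57.5 uM) added 1 h before LPS (250 ng/mL) and ATP (1.25 mM) stimulation; lower signal means less secretion.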
# DT40 TDP1 no CPT = qHTS for Inhibitors of human tyrosyl-DNA phosphodiesterase 1 (TDP1): qHTS in cells in absence of CPT. AID 686978, 2013. DT40 Tdp1-/- hTDP1 cells, no CPT, ATP luminescence, 48 h. 420,000 tested, 15% active. Potency, µM (titrated, usually from 46.2 µM), for inactives: top-dose activity change, negative = growth inhibition, most hits filed as inhibitors; further: potency means the concentration at half of the fitted maximal effect; nearly all actives have a fitted effect of over 55% in size
#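 Chicken DT40 Tdp1-/- cells complemented with human TDP1, screened without camptothecin (DMSO vehicle only), 400 cells/well. Compounds pin-transferred, cells incubated at 37 °C for at least 48 hr. Growth read as ATP-dependent luminescence (CellTiter-Glo, 30 min at RT).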
# DT40 TDP1 CPT = qHTS for Inhibitors of human tyrosyl-DNA phosphodiesterase 1 (TDP1): qHTS in cells in presence of CPT; chicken DT40 Tdp1-/-;hTDP1 cells + 20 nM CPT, ATP luminescence, 48 h; Potency, µM (titrated, usually from 46.2 µM), without a hit: at the highest dose activity change, negative = growth inhibition, usual class: inhibitors; 420,000 tested, 12% active; further: potency means the concentration at half of the fitted maximal effect; nearly all actives have a fitted effect of over 55% in size
#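 Chicken DT40 Tdp1-/- cells stably complemented with human TDP1 were seeded at 400 cells/well in medium containing 20 nM camptothecin, exposed to pin-transferred compounds, and grown at 37 °C for at least 48 hr. Viability was read as ATP luminescence.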
# HT1080-NT tox = qHTS for induction of synthetic lethality in tumor cells producing 2HG: qHTS for the HT-1080-NT fibrosarcoma cell line; HT-1080-NT fibrosarcoma viability, CellTiter-Glo ATP luminescence, 48 h; Potency, µM (top dose mostly 46.1 µM), for inactives: top-dose activity, negative = less viability, usual class: cytotoxic; 360,000 tested, 1.6% active; AID 686970, 2013;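 further: NT is the 2HG producing partner of a matched IDH1 knockdown line; potency means the concentration at half of the fitted maximal effect; 0% = DMSO-treated cells and -100% = media-only wells without cells; nearly all actives have a fitted effect of over 55% in size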
#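 Compounds were tested in concentration-response format on HT-1080-NT cells for 48 hours at 37 degrees C. Cell viability came from CellTiter-Glo luminescence; curves were classified by r2, response magnitude and activity.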
# ALOX12 inh = Primary qHTS assay for inhibitors of human arachidonate 12S-lipoxygenase (ALOX12): Round 2 | purified 12hLO, xylenol orange hydroperoxide absorbance | 580,000 tested, 1.1% active | AID 1671190, 2021 | Polyunsaturated fatty acid lipoxygenase ALOX12 (Homo sapiens), P18054 | Potency, µM (series often up to 108 µM), for the others: at the highest dose activity change, negative = inhibition, usual class: inhibitors; further: potency means the concentration at half of the fitted maximal effect
# Target sequence (P18054 whole entry, looked up): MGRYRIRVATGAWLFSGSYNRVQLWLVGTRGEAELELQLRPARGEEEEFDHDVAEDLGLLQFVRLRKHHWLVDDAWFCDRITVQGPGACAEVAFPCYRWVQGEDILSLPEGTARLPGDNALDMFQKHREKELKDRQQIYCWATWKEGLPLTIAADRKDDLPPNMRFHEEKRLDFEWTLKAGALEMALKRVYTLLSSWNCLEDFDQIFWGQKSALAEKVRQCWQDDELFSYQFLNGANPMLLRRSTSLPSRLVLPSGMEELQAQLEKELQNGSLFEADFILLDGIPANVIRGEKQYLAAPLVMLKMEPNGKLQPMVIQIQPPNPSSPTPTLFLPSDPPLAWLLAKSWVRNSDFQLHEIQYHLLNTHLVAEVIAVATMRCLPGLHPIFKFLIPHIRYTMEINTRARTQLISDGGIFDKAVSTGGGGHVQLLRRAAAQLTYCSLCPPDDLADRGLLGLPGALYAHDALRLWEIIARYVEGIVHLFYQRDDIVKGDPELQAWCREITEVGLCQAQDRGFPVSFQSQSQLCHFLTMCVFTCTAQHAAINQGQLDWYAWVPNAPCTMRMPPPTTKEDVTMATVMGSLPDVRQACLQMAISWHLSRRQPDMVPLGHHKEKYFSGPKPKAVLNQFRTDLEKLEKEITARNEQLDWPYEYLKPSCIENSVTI
#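 Hydroperoxide product was detected by ferrous iron/xylenol orange as the 573 to 405 nm absorbance ratio. Arachidonic acid at 40 uM (final) was turned over for 30 min at room temperature by 150 nM human 12hLO, pH 7.0 Hepes buffer, after 15 min compound preincubation.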
# Numbers without * were called inactive; ? = inconclusive; . = no result given; [ ] = another dose, or the depositor's remark. This is one part of a sample in which hits are shown more often than they occur. Unless noted, the call rests on the fitted dose curve; in most records, active means well fitted curve in the direction sought with a large enough effect; inconclusive means small, poorly fitted or top-dose-only effect, or another doubt; inactive means no such curve, though single readings can be large; an effect the other way counts as inactive or inconclusive. Unless noted, on the % scale 0 is the no-effect control and ±100 the full control effect.
SMILES,HT1080 IDH1KD tx,IL1B secr inh,DT40 TDP1 no CPT,DT40 TDP1 CPT,HT1080-NT tox,ALOX12 inh
COCCOCc1nc(C2CCN(C(=O)NCc3ccc(F)cc3)CC2)no1,.,.,.,.,.,3%
CC(NC(=O)c1ccc(N2CC(=O)NC2=O)cc1)c1cn2ncsc2n1 (stereo not drawn),.,.,.,.,.,8%
O=C(CSc1nc(Nc2ccccc2)nc(N2CCOCC2)n1)Nc1ccc([N+](=O)[O-])cc1,7%,?,15µM*,18µM*,8%,-18%
O=C(NCc1ccc(OC(F)(F)F)cc1)N1CCc2nc3cc[nH]n3c(=O)c2C1,.,.,.,.,.,20%
Cc1cccc(-c2nc3c(cnn3-c3ccccc3)c(=O)n2-c2ccc(Cl)cc2)c1,.,.,15µM*,?,.,-27%
c1ccc2sc(SCC34CC5CC(CC(C5)C3)C4)nc2c1,.,.,.,.,.,-1%
CC(O)(c1cccc(F)c1)c1nc(-c2cccc3cccnc23)cs1 (stereo not drawn),?,-13,26µM*,?,?,-6%
Cc1ccc(NC(=O)C2CCN(c3ncnc4c3nc3n4CCCCC3)CC2)nc1,-25%,-17,21µM*,23µM*,2%,3%
Cc1cccc(C)c1NC(=O)CN1CCN(C(=O)c2cc(C3CC3)nn2-c2ccccc2)CC1,-4%,-14,?,-25%,2%,-2%
CCNC(=S)NCC12CC3CC(CC(C3)C1)C2,.,.,.,.,.,40µM*
C[C@H](NC(=O)c1nc[nH]c1C(=O)NCCCCCNC(=O)OC(C)(C)C)C(=O)OC(C)(C)C,-19%,3,16µM*,18µM*,-13%,-11%
CCn1c2c(c(=N)c3c1CCC3)CCC2,20%,-13,-6%,-7%,7%,-1%
Cc1ccc(C)c(C2=NNC(=O)CC2)c1,-2%,21,-1%,0%,12%,?
Cc1ccc(SC(C)C(=O)Nc2ccc(OCc3ccccc3)cc2)cc1 (stereo not drawn),.,.,.,.,.,-26%
COCCCNC(=O)c1cnc2sc(N3CCCCCC3)nn2c1=O,.,.,-10%,-9%,.,?
COc1cc(OC)c(NC(=O)Nc2nnc(N(C)C3CCCCC3)s2)cc1Cl,.,.,8.2µM*,21µM*,.,?
COc1cccc(CN2CCc3nc(C(=O)Nc4nc(C)cs4)oc3CC2)c1,.,.,.,.,.,66%[176 µM]
O=S(=O)(Cc1cc(N2CCOCC2)nc(-c2ccccn2)n1)c1ccccc1,-2%,-12,18µM*,10µM*,-8%,-2%
N=c1c(C(=O)NC2CCCCC2)cc2c(=O)n3ccccc3nc2n1Cc1ccccc1,1%,21,?,?,-2%,-14%
CCN(c1ccccc1)S(=O)(=O)c1ccc(C(=O)N2CCN(c3ccccc3F)CC2)cc1,13%,-5,21µM*,?,0%,-1%
O=C(Nc1ccccc1)[C@@H]1CC=C[C@@H]2CCN(C3CCCCC3)C(=O)[C@@H]21,10%,-13,?,?,13%,-4%
